Experimental findings from PubChem BioAssay (NCATS) are described below.

In assay [1] the target is Lysosomal acid glucosylceramidase (Homo sapiens) (UniProt P04062). Kind of assay: Glucocerebrosidase-p2 (AID 348; in the data active = potency below about 10 µM; note: potency is the fitted concentration of half-maximal effect). As to conditions: purified GBA, blue fluorogenic substrate, 40 min. The essentials:
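Compounds titrated from 0.6 nM upwards against 0.2 nM enzyme in pH 5.9 citric acid/KH2PO4, taurocholate, tween-20; blue fluorogenic substrate 80 uM, 40 min room temperature, stopped and read Ex 365/Em 440 for AC50.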

Assay [2] in a line: AP1 Signaling Pathway (AID 357). Note: % is set by controls: 0 for no effect and ±100 for the full control effect. Conditions: ME-180 AP-1-bla reporter, EGF-induced, beta-lactamase ratio, 5 h; at 7.69 µM (top of the series) unless noted. In outline:
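ME-180 cells with beta-lactamase reporter under AP-1 response element, stimulated with EC50 EGF; compounds tested in titration series, 5 h at 37 °C. CCF4 substrate added 2.5 h at room temperature; 460/530 nm emission ratio gave %activity and AC50.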

The target in assay [3] is Cytochrome P450 1A2 (Homo sapiens) (UniProt P05177). As to the kind of experiment: p450-cyp1a2 (AID 410; calls by dose curve; note: potency is the fitted concentration of half-maximal effect). As to conditions: recombinant CYP1A2, luciferin-ME demethylation, luminescence; series mostly up to 11.4 µM. In outline: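 Inhibition was calculated relative to 57 uM furafylline (full inhibition). The reaction used human CYP1A2 at 20nM with Luciferin-ME at its Km, 100uM, driven by an NADPH-regenerating system for 60 min at room temperature.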
Cytochrome P450 1A2 (Homo sapiens), sequence (P05177 whole entry, looked up): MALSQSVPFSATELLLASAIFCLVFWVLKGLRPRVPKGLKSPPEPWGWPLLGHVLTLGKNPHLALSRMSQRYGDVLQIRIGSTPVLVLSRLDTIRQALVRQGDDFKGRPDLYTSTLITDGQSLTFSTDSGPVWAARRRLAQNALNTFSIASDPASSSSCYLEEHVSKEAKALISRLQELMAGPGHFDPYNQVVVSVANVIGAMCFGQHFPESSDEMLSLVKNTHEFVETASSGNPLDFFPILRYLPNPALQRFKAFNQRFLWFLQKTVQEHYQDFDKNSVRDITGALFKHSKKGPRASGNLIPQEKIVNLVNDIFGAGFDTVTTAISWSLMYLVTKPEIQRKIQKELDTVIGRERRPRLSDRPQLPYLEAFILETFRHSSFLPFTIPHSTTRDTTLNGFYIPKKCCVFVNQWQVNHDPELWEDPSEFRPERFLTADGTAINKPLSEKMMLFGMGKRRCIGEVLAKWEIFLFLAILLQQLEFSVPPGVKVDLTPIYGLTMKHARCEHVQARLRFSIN

A short description of assay [4]: NFAT Signaling Pathway (AID 444).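 Note: carbachol stimulus at about its EC50 of 1 µM final; % is set by controls: 0 for no effect and ±100 for the full control effect.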 As to conditions: Jurkat NFAT-bla M1, carbachol, beta-lactamase ratio, 5 h; at 7.69 µM (top of the series) unless noted. The essentials: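 Jurkat cells with NFAT-driven β-lactamase reporter and co-expressed M1 receptor, stimulated with carbachol (final 1 uM, ~EC50), compound titration, 5 h at 37 °C. CCF4 loaded 1 h at RT; 460/530 nm ratio gave %activity and AC50.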

The target of assay [5] is Mitogen-activated protein kinase 10 (Mus musculus) (UniProt Q61831). Kind of assay: JNK3 AlphaScreen Assay (AID 530).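 Note: kinase came from lysate of stimulated human HepG2 cells; signal reports phosphorylation of biotinylated GST-cJun 1-79 at Ser73 with 10 µM ATP; % is set by controls: 0 for no effect and ±100 for the full control effect.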 As to conditions: JNK3 lysate, c-Jun phosphorylation; series mostly up to 11.4 µM. The essentials:
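qHTS format: compounds tested as titrations against IL-1beta/TNF-alpha-activated HepG2 lysate JNK3 with biotin-GST-cJun substrate and 10 uM ATP at room temperature. Loss of anti-phospho-cJun AlphaScreen signal indicates inhibition.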

The target of assay [6] is 3',5'-cyclic-AMP phosphodiesterase 4B (Homo sapiens) (UniProt Q07343). As to the kind of experiment: qHTS Assay for Inhibitors of PDE-IV (AID 607; active = well fitted activation curve with a large enough effect in the main read-out, with a control signal flat, not every such curve was filed as active; note: % of control where 0% means no effect). Conditions: HEK293 ACTOne CNG channel cells, membrane potential fluorescence; series mostly up to 22.9 µM. In outline:
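The readout is membrane depolarisation from a cAMP-sensing CNG channel, detected with a potential dye at ex 535/em 590. Cells were HEK293-derived (endogenous PDE-IV) at 1000 cells/well, titrated up to 22.9 uM final.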

In assay [7] the target is Glucocorticoid receptor (Homo sapiens) (UniProt P04150). Kind of assay: GR-GFP Redistribution (AID 450;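 active = compounds whose dose series gives a full or clear partial fitted curve of increased nuclear translocation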; note: potency is the fitted concentration of half-maximal effect). Conditions: U2OS GR-GFP nuclear translocation, laser cytometry, 2 h.
Glucocorticoid receptor (Homo sapiens), sequence (P04150 whole entry, looked up, the tested form may be a part): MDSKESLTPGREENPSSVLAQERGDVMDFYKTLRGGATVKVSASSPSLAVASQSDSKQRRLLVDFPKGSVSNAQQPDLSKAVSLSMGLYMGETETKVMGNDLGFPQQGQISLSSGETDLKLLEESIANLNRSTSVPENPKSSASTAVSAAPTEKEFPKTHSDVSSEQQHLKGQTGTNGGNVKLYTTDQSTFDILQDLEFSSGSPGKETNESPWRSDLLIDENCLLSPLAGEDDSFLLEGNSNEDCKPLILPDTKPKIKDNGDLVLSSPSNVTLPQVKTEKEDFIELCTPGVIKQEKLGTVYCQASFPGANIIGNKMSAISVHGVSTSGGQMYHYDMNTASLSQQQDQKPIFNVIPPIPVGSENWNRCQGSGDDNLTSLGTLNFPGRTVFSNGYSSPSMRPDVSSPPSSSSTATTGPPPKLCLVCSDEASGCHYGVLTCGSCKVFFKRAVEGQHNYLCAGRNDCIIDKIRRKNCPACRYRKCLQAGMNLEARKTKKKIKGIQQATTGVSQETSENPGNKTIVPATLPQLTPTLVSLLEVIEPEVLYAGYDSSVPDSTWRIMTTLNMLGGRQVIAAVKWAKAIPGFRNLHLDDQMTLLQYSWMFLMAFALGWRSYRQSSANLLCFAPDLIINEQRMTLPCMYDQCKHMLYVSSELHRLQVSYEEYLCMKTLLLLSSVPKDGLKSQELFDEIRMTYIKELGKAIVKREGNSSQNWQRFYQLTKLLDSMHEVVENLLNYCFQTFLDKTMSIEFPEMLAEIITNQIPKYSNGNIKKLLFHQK
The target is the same in assay [8]. Kind of assay: GR-EFC Redistribution (AID 451; calls by dose curve; note: potency is the fitted concentration of half-maximal effect). As to conditions: CHO-K1 GR-EFC translocation, beta-gal luminescence, 2 h. In outline: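 CHO-K1 cells expressing nuclear EA and GR-ED fragments of b-gal; compounds titrated up to 46 uM final, 2 h at 37 C. GR nuclear translocation read as complemented b-gal luminescence after 1 h RT detection.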
The target of assay [9] is Cytochrome P450 3A4 (Homo sapiens) (UniProt P08684). Kind of assay: qHTS Assay for Activators of Cytochrome P450 3A4 (AID 885; active = well fitted curve in the direction sought with a large enough effect; an effect the other way counts as inactive or inconclusive; note: nearly all actives have a fitted effect of over 65% in size). As to conditions: recombinant CYP3A4, Luciferin-PPXE luminescence, 60 min; series mostly up to 11.4 µM. The essentials: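 Steps: enzyme/substrate mix dispensed; compound added, 10 min RT; NADPH regeneration solution added, 60 min RT; luciferin detection buffer stops reaction; 20 min later luminescence measured.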
Cytochrome P450 3A4 (Homo sapiens), sequence (P08684 whole entry, looked up): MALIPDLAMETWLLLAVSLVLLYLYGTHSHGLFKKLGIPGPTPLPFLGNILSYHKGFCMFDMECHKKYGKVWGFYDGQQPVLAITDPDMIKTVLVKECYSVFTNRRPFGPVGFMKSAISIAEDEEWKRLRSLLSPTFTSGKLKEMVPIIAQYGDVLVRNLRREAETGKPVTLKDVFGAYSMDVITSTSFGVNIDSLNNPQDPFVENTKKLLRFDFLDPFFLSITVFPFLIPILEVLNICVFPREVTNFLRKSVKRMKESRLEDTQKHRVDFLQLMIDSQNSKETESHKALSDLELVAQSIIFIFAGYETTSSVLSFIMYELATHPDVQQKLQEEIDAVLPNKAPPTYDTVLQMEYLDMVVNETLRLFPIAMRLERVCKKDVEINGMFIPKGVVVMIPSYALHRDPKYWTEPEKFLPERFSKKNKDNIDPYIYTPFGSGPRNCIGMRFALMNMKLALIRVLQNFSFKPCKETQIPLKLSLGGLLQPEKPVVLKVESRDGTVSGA

Assay [10] deals with Cytochrome P450 2C9 (Homo sapiens) (UniProt P11712). As to the kind of experiment: qHTS Assay for Inhibitors and Substrates of Cytochrome P450 2C9 (AID 883; active = well fitted curve in the direction sought with a large enough effect; an effect the other way counts as inactive or inconclusive; note: potency is the fitted concentration of half-maximal effect; nearly all actives have a fitted effect of over 60% in size). Conditions: recombinant CYP2C9, luciferin-H luminescence, 60 min; series mostly up to 11.4 µM. In outline: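 Human CYP2C9 (10nM) with Luciferin-H at 100uM (its KM) in 25mM KPO4; compound preincubated 10 min at 37C, then NADPH regeneration for 60 min at 37C. Luciferin read by luminescence after detection reagent; normalized to 57uM sulphaphenazole as full inhibition.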
Cytochrome P450 2C9 (Homo sapiens), sequence (P11712 whole entry, looked up): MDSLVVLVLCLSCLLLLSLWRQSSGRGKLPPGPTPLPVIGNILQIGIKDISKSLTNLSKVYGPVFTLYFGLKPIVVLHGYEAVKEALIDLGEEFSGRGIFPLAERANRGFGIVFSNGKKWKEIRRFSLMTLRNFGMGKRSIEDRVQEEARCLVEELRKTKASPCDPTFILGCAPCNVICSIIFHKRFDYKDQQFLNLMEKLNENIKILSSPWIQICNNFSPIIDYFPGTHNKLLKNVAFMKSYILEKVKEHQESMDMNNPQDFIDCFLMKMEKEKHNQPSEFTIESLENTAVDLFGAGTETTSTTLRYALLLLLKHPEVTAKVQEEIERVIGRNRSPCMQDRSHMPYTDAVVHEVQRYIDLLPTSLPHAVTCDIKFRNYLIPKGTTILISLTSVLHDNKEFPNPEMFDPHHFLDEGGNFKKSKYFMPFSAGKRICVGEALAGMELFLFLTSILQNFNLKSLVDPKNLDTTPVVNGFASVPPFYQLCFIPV
For orientation: qHTS replaces the single test concentration by a dilution series.

Assay [11] has as its target Cytochrome P450 2C19 (Homo sapiens) (UniProt P33261). Kind of assay: qHTS Assay for Inhibitors and Substrates of Cytochrome P450 2C19 (AID 899; active = well fitted curve in the direction sought with a large enough effect; an effect the other way counts as inactive or inconclusive; note: nearly all actives have a fitted effect of over 60% in size; note: potency is the fitted concentration of half-maximal effect). Conditions: recombinant CYP2C19, luciferin-H EGE luminescence; series mostly up to 11.4 µM. The essentials:
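5 nM human CYP2C19 with 10uM Luciferin-H EGE (at KM) in 50mM KPO4, compound preincubated 10 min at 37C, then NADPH regeneration for 60 min at 37C. Luciferin read by luminescence after detection reagent; normalized to 57uM ketoconazole as full inhibition.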

Assay [12] is described as follows: qHTS Assay for Identification of Small Molecule Agonists for Hypoxia Response Element Signaling Pathway (AID 914; active = well fitted activation curve with a large enough effect in the signal ratio, with a control signal flat, not every such curve was filed as active; the % refers to the signal ratio; note: % of control where 0% means no effect). Conditions: ME-180 HRE-bla reporter, beta-lactamase ratio, CoCl2, 17 h; activation: stronger effect = higher value. The essentials: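 HRE-bla ME-180 assay for agonist-like enhancement of an EC50 CoCl2 stimulus: 17 h at 37 degrees Celsius, CCF4 for 2.5 h, ratiometric 460/530 nm signal converted to %Activity and fitted to AC50.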

Assay [13] has as its target Cytochrome P450 2D6 (Homo sapiens) (UniProt P10635). As to the kind of experiment: qHTS Assay for Inhibitors and Substrates of Cytochrome P450 2D6 (AID 891; active = well fitted curve in the direction sought with a large enough effect; an effect the other way counts as inactive or inconclusive; note: potency is the fitted concentration of half-maximal effect; nearly all actives have a fitted effect of over 60% in size). As to conditions: recombinant CYP2D6, luciferin-ME EGE luminescence; series mostly up to 11.4 µM. The essentials:
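Human CYP2D6 (5 nM) with 30 uM Luciferin-ME EGE (at Km) in 100 mM KPO4, compound preincubated 10 min, then NADPH regeneration system for 60 min at room temperature. Luciferin read by luminescence; normalized to 1.43 uM quinidine.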

Assay [14] can be described thus: Stat Signaling Pathway (AID 446).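 Note: ME-180 cervical cancer cells given 40 pM IL-6 alongside compound; SIE-controlled beta-lactamase reporter measured as 460/530 nm FRET emission ratio; % is set by controls: 0 for no effect and ±100 for the full control effect.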 As to conditions: ME-180 SIE beta-lactamase reporter, IL-6 stimulated, 5 h; at 7.69 µM (top of the series) unless noted. The essentials:
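Screening format detects activators and inhibitors alike: ME-180 SIE-bla cells stimulated at 40 pM IL-6 for 5 hrs with compound, then dual-emission beta-lactamase read at 405 nm excitation.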

Assay [15] has as its target Cytochrome P450 3A4 (Homo sapiens) (UniProt P08684). As to the kind of experiment: qHTS Assay for Inhibitors and Substrates of Cytochrome P450 3A4 (AID 884; active = well fitted curve in the direction sought with a large enough effect; an effect the other way counts as inactive or inconclusive; note: potency is the fitted concentration of half-maximal effect; nearly all actives have a fitted effect of over 50% in size). Conditions: recombinant CYP3A4, Luciferin-PPXE luminescence; series mostly up to 57.1 µM. The essentials:
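20 nM human CYP3A4 with 25 uM Luciferin-PPXE (at KM) in 200 mM KPO4, preincubated 10 min with compound; NADPH regeneration started a 60 min RT reaction. Luciferin detected by luminescence, normalized to 57 uM ketoconazole as full inhibition.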

Values without a mark were called inactive. Results filed as inconclusive are left out. Calls of active or inactive are those of the source. Unless noted, calls come from the whole dose curve; as a rule, active = well fitted curve in either direction with a large enough effect (not every such curve was filed as active); inconclusive = small, poorly fitted or top-dose-only effect, or another doubt; inactive = flat fitted curve, though single readings scatter. Some results are limits rather than exact numbers.

3',5'-cyclic-AMP phosphodiesterase 4B (Homo sapiens), sequence (Q07343 whole entry, looked up): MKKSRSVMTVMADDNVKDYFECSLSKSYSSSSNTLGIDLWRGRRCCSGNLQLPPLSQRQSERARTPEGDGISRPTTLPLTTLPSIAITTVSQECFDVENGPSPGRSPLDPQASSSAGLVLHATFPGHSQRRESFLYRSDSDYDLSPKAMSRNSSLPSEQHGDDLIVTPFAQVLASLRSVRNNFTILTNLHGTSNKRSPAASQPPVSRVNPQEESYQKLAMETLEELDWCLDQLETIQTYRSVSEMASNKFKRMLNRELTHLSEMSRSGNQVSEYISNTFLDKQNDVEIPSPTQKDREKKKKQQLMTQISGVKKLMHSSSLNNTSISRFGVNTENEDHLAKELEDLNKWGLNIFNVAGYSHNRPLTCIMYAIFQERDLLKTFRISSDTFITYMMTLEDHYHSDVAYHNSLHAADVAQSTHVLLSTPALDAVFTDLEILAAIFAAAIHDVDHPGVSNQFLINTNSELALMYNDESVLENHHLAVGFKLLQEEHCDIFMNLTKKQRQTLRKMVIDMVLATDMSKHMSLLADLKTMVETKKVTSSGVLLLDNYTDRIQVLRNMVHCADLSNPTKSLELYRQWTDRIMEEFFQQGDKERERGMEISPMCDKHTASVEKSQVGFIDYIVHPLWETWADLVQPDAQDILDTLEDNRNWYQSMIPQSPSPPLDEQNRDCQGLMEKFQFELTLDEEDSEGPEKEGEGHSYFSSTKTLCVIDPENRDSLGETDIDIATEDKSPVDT
Lysosomal acid glucosylceramidase (Homo sapiens), sequence (P04062 whole entry, looked up): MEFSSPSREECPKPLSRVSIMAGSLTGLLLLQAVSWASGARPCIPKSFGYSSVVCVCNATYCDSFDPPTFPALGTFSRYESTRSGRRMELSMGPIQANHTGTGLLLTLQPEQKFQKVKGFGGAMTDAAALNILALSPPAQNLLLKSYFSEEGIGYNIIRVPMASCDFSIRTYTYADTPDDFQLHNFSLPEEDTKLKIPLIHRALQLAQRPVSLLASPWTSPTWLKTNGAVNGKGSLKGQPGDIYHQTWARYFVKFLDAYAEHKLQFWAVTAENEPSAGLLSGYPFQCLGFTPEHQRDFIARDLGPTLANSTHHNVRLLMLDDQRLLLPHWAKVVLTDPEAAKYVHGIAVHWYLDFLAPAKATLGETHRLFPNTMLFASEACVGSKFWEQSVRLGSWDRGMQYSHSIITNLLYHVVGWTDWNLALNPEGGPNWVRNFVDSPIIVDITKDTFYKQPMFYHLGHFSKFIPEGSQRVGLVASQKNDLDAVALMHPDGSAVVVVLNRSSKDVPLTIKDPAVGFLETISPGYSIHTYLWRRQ
Cytochrome P450 2C19 (Homo sapiens), sequence (P33261 whole entry, looked up): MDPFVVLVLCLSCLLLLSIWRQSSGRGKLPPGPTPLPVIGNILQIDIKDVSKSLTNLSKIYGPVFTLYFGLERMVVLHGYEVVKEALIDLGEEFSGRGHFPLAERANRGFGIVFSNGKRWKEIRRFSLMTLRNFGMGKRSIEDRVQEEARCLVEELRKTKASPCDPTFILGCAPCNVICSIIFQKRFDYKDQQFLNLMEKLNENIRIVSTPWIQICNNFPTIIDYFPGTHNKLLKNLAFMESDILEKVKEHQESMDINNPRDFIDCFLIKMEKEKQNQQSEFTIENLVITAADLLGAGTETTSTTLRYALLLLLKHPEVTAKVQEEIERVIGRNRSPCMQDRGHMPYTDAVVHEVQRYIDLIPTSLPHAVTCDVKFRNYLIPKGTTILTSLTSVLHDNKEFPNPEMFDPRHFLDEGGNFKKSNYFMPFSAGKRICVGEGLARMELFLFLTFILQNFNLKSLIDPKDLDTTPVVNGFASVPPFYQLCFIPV
Cytochrome P450 2D6 (Homo sapiens), sequence (P10635 whole entry, looked up): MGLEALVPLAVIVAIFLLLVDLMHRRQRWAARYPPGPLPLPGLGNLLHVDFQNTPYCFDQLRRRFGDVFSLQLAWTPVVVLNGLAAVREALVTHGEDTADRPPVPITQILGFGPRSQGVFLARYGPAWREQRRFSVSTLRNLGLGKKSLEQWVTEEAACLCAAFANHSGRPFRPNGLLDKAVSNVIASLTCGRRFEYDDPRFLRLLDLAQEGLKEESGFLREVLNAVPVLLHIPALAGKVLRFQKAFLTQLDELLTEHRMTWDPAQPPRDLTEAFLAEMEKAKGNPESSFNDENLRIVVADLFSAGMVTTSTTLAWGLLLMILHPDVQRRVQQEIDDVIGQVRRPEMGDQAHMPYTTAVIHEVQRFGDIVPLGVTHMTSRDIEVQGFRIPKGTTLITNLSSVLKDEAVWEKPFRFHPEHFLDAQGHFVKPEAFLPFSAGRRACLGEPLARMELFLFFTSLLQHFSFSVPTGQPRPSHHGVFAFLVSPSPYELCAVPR

Regarding `O=C(O)C[n+]1ccccc1`, in assay [1], the Potency was over 11.4 µM. The activity change, negative = inhibition in assay [2] is -3.27%; in [4] it was -24%. Also, the Potency entry in assay [3], in [5] and in assay [6] was “inactive” in each case.

As to `CCNc1ncc2nc(C)c(=O)n(Cc3cccc(OC)c3)c2n1`, the Potency is over 11.4 µM in assay [1], 3.16 µM (active) in assay [3], over 9.22 µM in assay [7] and over 46 µM in assay [8]. The activity change, negative = inhibition in assay [2] is -13.2%; in assay [4], -2.59%. Further, the Potency entry in assay [5], in [6] and in assay [9] was “inactive” throughout.

Consider `COC(=O)CC[C@@H](C)[C@H]1CC[C@H]2[C@H]3CC[C@H]4C[C@@H]5CC[C@@]4(C)C3(O5)[C@@H](Br)[C@@H](Br)[C@@]12C`, for which the Potency in assay [1] is over 11.4 µM; in [7], over 46 µM; in assay [8], over 9.22 µM; in [10] it was 2.51 µM (active). In addition, the values for the activity change, negative = inhibition in assay [2] and in assay [4] were 21.4% and 8.56%, respectively. Besides, the Potency result in assay [3], in assay [6] and in [9] was “inactive” throughout.

Turning to `CC1=c2c(oc3cc(O)c(Nc4c(C)cc(O)cc4O)c(C)c23)=CC(=O)C1=Nc1c(C)cc(O)cc1O`, the Potency in [1] was over 11.4 µM; in [3], 3.16 µM (active); in assay [7], over 46 µM; in assay [8], over 9.22 µM; in assay [10] it was 3.16 µM (active); in assay [11], 3.16 µM (active). Moreover, the activity change, negative = inhibition in assay [2] was -6.5%; in assay [4], -22.3%. Moreover, the Potency result in assay [6] was “inactive”.

Regarding `Cc1cc(SCC(=O)c2ccc(Br)cc2)cc(C)[o+]1`, the Potency in assay [1] was over 11.4 µM; in assay [3], 3.98 µM (active); in assay [7] it was over 46 µM; in [8] it was over 9.22 µM; in assay [10], 2.51 µM (active). The activity change, negative = inhibition in assay [2] is -6.95%; in assay [4] it was 27.1%. Further, the Potency result in assay [5] and in assay [6] was “inactive” throughout. Also, the activation in assay [12] was 15.2%.

For `O=C(O)/C=C\c1c2ccc(=O)c(O)c-2oc2c(O)c(O)ccc12`, the Potency in [1] was over 11.4 µM; in assay [7], over 46 µM; in [8], over 9.22 µM. For the same molecule, the results for the activity change, negative = inhibition in assay [2], in assay [3] and in assay [4] were -8.29%, -19.8% [at 2.29 µM] and 2.25%, respectively. The Potency entry in assay [6] is “inactive”.

Take `CC(C)NC[C@@H](O)c1ccc(O)c2ncccc12`: the Potency in [1] was over 11.4 µM; in assay [7], over 46 µM; in [8] it was over 9.22 µM. The activity change, negative = inhibition was -5.62% in assay [2], -12.1% [at 2.29 µM] in assay [3] and 14% in assay [4]. Also, the Potency result in assay [5], in assay [6] and in assay [11] was “inactive” in each case.

With `Cn1cnc([N+](=O)[O-])c1SCC(=O)O`, the Potency in assay [1] is over 11.4 µM; in assay [7], over 46 µM; in assay [8], over 9.22 µM. The activity change, negative = inhibition is 3.98% in assay [2] and 3.51% in assay [4]. For the same molecule, the Potency entry in assay [3], in assay [5], in assay [6] and in assay [11] was “inactive” each time.

`O=C(O)c1nnsc1-c1csnn1`: the results for the Potency in [1], in assay [7] and in [8] were over 11.4 µM, over 46 µM and over 9.22 µM, respectively. For the same molecule, the results for the activity change, negative = inhibition in assay [2] and in assay [4] were 2.29% and 4.42%, respectively. Moreover, the Potency entry in assay [3], in [5] and in [6] was “inactive” in each case.

As to `N/C(=N\O)c1cn([C@@H]2O[C@@H](CO)[C@H](O)[C@@H]2O)c2ncnc(NO)c12`, the Potency in assay [1] is over 11.4 µM; in assay [7], over 46 µM; in [8] it was over 9.22 µM. Moreover, the activity change, negative = inhibition in assay [2] is 5.84%; in assay [3], -18.7% [at 2.29 µM]; in assay [4], 19.5%. Besides, the Potency result in [5] and in [6] was “inactive” throughout.

On to `Sc1ccc2ccccc2c1CNCc1ccccc1`, for which the Potency in [1] is over 11.4 µM; in [3] it was 1.26 µM (active); in assay [7], over 46 µM; in [8], over 9.22 µM; in [13], 1.26 µM (active). Also, the figures for the activity change, negative = inhibition in assay [2] and in assay [4] were 12.3% and -0.525%, respectively. The Potency entry in [5] and in assay [6] was “inactive” each time.

For the molecule `O=C(O)c1ccccc1-c1ccccc1C(=O)Nc1ccc2c(c1)Cc1cc(F)ccc1-2`, the Potency in assay [1] was over 11.4 µM; in assay [3] it was 3.98 µM (active); in assay [7], over 46 µM; in [8], over 9.22 µM; in assay [10] it was 2.51 µM (active). Besides, the figures for the activity change, negative = inhibition in assay [2] and in assay [4] were -17.3% and -16.2%, respectively. The Potency entry in [5] and in [6] was “inactive” throughout.

Consider `CNc1ncncc1-c1ccc(C(=O)N(C)C)cc1`, for which the Potency in assay [1] was over 11.4 µM; in [3] it was 15.8 µM (active); in assay [7], over 46 µM; in assay [8], over 46 µM; in assay [15], 5.01 µM (active). Further, in assay [2], the activity change, negative = inhibition was -7.23%. Further, the activity, negative = inhibition in [14] is 8.34%. Also, the Potency result in assay [5], in [6] and in assay [9] was “inactive” each time.

Turning to `COCCn1c(=O)c(-c2ccccc2)nc2cnc(Nc3ccccc3)nc21`, the Potency was over 11.4 µM in assay [1], 5.01 µM (active) in assay [3], over 9.22 µM in [7] and over 46 µM in assay [8]. The values for the activity change, negative = inhibition in assay [2] and in assay [4] were -24.1% and 10.4%, respectively. The Potency result in assay [5] and in [9] was “inactive” in each case.
